Data reported in PubChem BioAssay AID1159580 (chemical genetic matrix, 2015).
Out of some 5,500 compounds screened, about 2,000 (36%) were called active. Another 18% or so got no clear call; they are omitted. Cut-off read from the data, not from the text of the source: active = normalized growth mostly below about 0.91 (no sharp cut-off); inconclusive = no clear call, values can overlap the other calls; inactive = mostly above about 0.92. Some of the results follow.

Assay: chemical genetic growth profiling, strain panel (AID 1159580);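 note: tested at 20 µM; growth read once vehicle control cultures reached saturation at 30 °C; 1 = growth at the plate median or of vehicle wells; lower values mean less growth of the strain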
Settings: S. cerevisiae deletion strains, growth OD

Measured: normalized growth

C=C1CCC(OC(C)=O)/C(C)=C/C[C@@H]2[C@@H]1CC2(C)C (some centres undefined)
inactive: locus YAL021C, strain ccr4, hits give low values 1.01 | locus YAL026C, strain drs2, hits give low values 1.01 | locus YAL030W, strain snc1, hits give low values 1.01 | locus YBL061C, strain skt5, hits give low values 1.01 | locus YBR009C, strain hhf1, hits give low values 1.01 | locus YBR021W, strain FUR4, hits give low values 1.02 | locus YBR023C, strain chs3, hits give low values 1.01 | locus YBR171W, strain sec66, hits give low values 1 | locus YBR229C, strain ROT2, hits give low values 1 | locus YBR231C, strain swc5, hits give low values 1.01 | locus YBR279W, strain paf1, hits give low values 1.01 | locus YCL011C, strain gbp2, hits give low values 1.02 | locus YCL016C, strain dcc1, hits give low values 1.01 | locus YCL029C, strain bik1, hits give low values 1.03 | locus YCL061C, strain MRC1, hits give low values 1.01 | locus YCL069W, strain vba3, hits give low values 1.01 | locus YCR088W, strain abp1, hits give low values 1.01 | locus YDL005C, strain med2, hits give low values 1.01 | locus YDL035C, strain GPR1, hits give low values 1.01 | locus YDL040C, strain nat1, hits give low values 1.01 | locus YDL074C, strain BRE1, hits give low values 1.02 | locus YDL101C, strain DUN1, hits give low values 1.02 | locus YDL185W, strain tfp1, hits give low values 1.03 | locus YDL192W, strain arf1, hits give low values 1.02 | locus YDR001C, strain nth1, hits give low values 1 | locus YDR069C, strain doa4, hits give low values 1.03 | locus YDR101C, strain arx1, hits give low values 0.983 | locus YDR137W, strain rgp1, hits give low values 0.929 | locus YDR159W, strain sac3, hits give low values 1.02 | locus YDR162C, strain NBP2, hits give low values 0.997 | locus YDR195W, strain ref2 1.02 | locus YDR297W, strain sur2, hits give low values 1.02 | locus YDR318W, strain mcm21, hits give low values 1.03 | locus YDR334W, strain swr1, hits give low values 1.01 | locus YDR335W, strain msn5, hits give low values 1.01 | locus YDR388W, hits give low values 1.02 | locus YDR392W, strain spt3, hits give low values 0.812 | locus YDR502C, strain sam2, hits give low values 1.03 | locus YEL003W, strain gim4, hits give low values 1.02 | locus YEL037C, strain rad23, hits give low values 1.01 | locus YEL061C, strain CIN8 (second series), hits give low values 1.02 | locus YER015W, strain faa2, hits give low values 1.01 | locus YER016W, strain bim1, hits give low values 1.01 | locus YER110C, hits give low values 1.03 | locus YER111C, strain swi4, hits give low values 1.01 | locus YER155C, strain BEM2 (second series), hits give low values 1.03 | locus YER155C, strain BEM2, hits give low values 1.02 | locus YER167W, strain BCK2, hits give low values 1.01 | locus YFR010W, strain ubp6, hits give low values 1.01 | locus YGL078C, strain dbp3, hits give low values 1.04 | locus YGL086W, strain mad1, hits give low values 1.01 | locus YGL167C, strain pmr1, hits give low values 1.02 | locus YGL173C, strain kem1, hits give low values 1.01 | locus YGL227W, strain vid30, hits give low values 1.03 | locus YGL240W, strain doc1, hits give low values 1.01 | locus YGL248W, strain PDE1, hits give low values 1.01 | locus YGL253W, strain hxk2, hits give low values 1.01 | locus YGR078C, strain PAC10, hits give low values 1.03 | locus YGR135W, strain pre9, hits give low values 1.05 | locus YGR252W, strain gcn5, hits give low values 1.05 | locus YHR013C, strain ard1, hits give low values 1 | locus YHR027C, strain rpn1, hits give low values 1.01 | locus YHR030C, strain SLT2, hits give low values 1.01 | locus YHR079C, strain IRE1 (second series), hits give low values 1.02 | locus YHR094C, strain hxt1, hits give low values 1.01 | locus YHR129C, strain ARP1, hits give low values 1.01 | locus YHR142W, strain chs7, hits give low values 0.987 | locus YHR200W, strain rpn10, hits give low values 1 | locus YIL066C, strain RNR3, hits give low values 1 | locus YIL073C, strain SPO22, hits give low values 1.06 | locus YIL125W, strain kgd1, hits give low values 1 | locus YIR030C, strain dcg1, hits give low values 1.02 | locus YJL092W, strain hpr5, hits give low values 1.01 | locus YJL095W, strain BCK1 (second series), hits give low values 1.01 | locus YJL095W, strain BCK1, hits give low values 1.02 | locus YJL115W, strain asf1, hits give low values 1.01 | locus YJL129C, strain trk1, hits give low values 0.976 | locus YJL134W, strain LCB3, hits give low values 1.01 | locus YJL154C, strain vps35, hits give low values 1.01 | locus YJL164C, strain tpk1, hits give low values 1.01 | locus YJL166W, strain qcr8, hits give low values 1 | locus YJL168C, strain set2, hits give low values 1.02 | locus YJL187C, strain SWE1 (second series), hits give low values 1.05 | locus YJL187C, strain SWE1, hits give low values 1.01 | locus YJR075W, strain HOC1, hits give low values 1.02 | locus YKL009W, strain mrt4, hits give low values 1 | locus YKL068W, hits give low values 1.01 | locus YKL085W, strain MDH1 (second series), hits give low values 1.02 | locus YKL085W, strain MDH1, hits give low values 1.02 | locus YKL160W, strain elf1, hits give low values 1 | locus YKL190W, strain CNB1, hits give low values 1.01 | locus YKR001C, strain vps1, hits give low values 0.996 | locus YKR026C, strain gcn3, hits give low values 0.987 | locus YKR091W, strain srl3, hits give low values 1.01 | locus YLL001W, strain dnm1, hits give low values 1.02 | locus YLL026W, hits give low values 1.02 | locus YLL041C, strain sdh2, hits give low values 1.01 | locus YLR027C, strain aat2, hits give low values 1 | locus YLR039C, strain RIC1, hits give low values 0.957 | locus YLR058C, strain SHM2, hits give low values 1 | locus YLR102C, strain apc9, hits give low values 1 | locus YLR221C, strain rsa3, hits give low values 1.01 | locus YLR258W, strain gsy2, hits give low values 1.01 | locus YLR262C, strain YPT6 (second series), hits give low values 0.905 | locus YLR262C, strain YPT6, hits give low values 0.932 | locus YLR268W, strain sec22, hits give low values 0.995 | locus YLR320W, strain mms22, hits give low values 0.972 | locus YLR342W, strain FKS1, hits give low values 1.01 | locus YLR357W, strain rsc2, hits give low values 1.01 | locus YLR370C, strain arc18, hits give low values 1.01 | locus YLR371W, strain rom2, hits give low values 1.03 | locus YLR384C, strain iki3, hits give low values 0.999 | locus YLR418C, strain cdc73, hits give low values 1.06 | locus YML016C, strain PPZ1, hits give low values 1.02 | locus YML032C, strain rad52, hits give low values 0.995 | locus YML120C, strain ndi1, hits give low values 1.02 | locus YML124C, strain tub3, hits give low values 1.01 | locus YMR058W, strain fet3, hits give low values 1.01 | locus YMR078C, strain ctf18, hits give low values 1.03 | locus YMR125W, strain sto1, hits give low values 1.02 | locus YMR129W, hits give low values 1.01 | locus YMR205C, strain PFK2, hits give low values 0.996 | locus YMR223W, strain ubp8, hits give low values 1.02 | locus YMR231W, strain pep5, hits give low values 1.01 | locus YMR307W, strain GAS1, hits give low values 0.973 | locus YNL067W, strain RPL9B, hits give low values 1.02 | locus YNL071W, strain lat1, hits give low values 0.99 | locus YNL209W, strain ssb2, hits give low values 1.02 | locus YNL233W, strain BNI4, hits give low values 1.04 | locus YNL248C, strain rpa49, hits give low values 0.997 | locus YNL250W, strain rad50, hits give low values 1.07 | locus YNL271C, strain bni1, hits give low values 1.01 | locus YNL298W, strain CLA4, hits give low values 1.01 | locus YNL307C, strain MCK1, hits give low values 1.02 | locus YNL322C, strain KRE1 (second series), hits give low values 1.02 | locus YNL322C, strain KRE1, hits give low values 1.01 | locus YNR049C, strain mso1, hits give low values 1.02 | locus YNR052C, strain pop2, hits give low values 1.03 | locus YOL012C, strain htz1 1.04 | locus YOL147C, strain pex11, hits give low values 1.02 | locus YOR001W, strain rrp6, hits give low values 1.02 | locus YOR061W, strain CKA2, hits give low values 1 | locus YOR069W, strain VPS5, hits give low values 1.01 | locus YOR070C, strain gyp1, hits give low values 1 | locus YOR080W, strain dia2, hits give low values 1.01 | locus YOR083W, strain WHI5, hits give low values 1.01 | locus YOR106W, strain vam3, hits give low values 0.994 | locus YOR136W, strain idh2, hits give low values 0.997 | locus YOR144C, strain elg1, hits give low values 1.01 | locus YOR184W, strain ser1, hits give low values 0.992 | locus YOR265W, strain rbl2, hits give low values 1.01 | locus YOR270C, strain vph1, hits give low values 0.909 | locus YOR290C, strain snf2, hits give low values 0.963 | locus YOR316C, strain cot1, hits give low values 1.02 | locus YPL051W, strain arl3, hits give low values 0.994 | locus YPL055C, strain LGE1, hits give low values 1.04 | locus YPL078C, strain atp4, hits give low values 1 | locus YPL106C, strain sse1, hits give low values 1.05 | locus YPL240C, strain hsp82, hits give low values 1.01 | locus YPR119W, strain clb2, hits give low values 1.01 | locus YPR141C, strain kar3, hits give low values 1.02 | locus YPR163C, strain tif3, hits give low values 1 | locus YPR167C, strain met16, hits give low values 1.02 | strain wtn01, hits give low values 1
